Assay results from PubChem BioAssay (NCATS).
Results filed as inconclusive are left out. Where a call stands in place of a potency, no number is given. Unmarked numbers belong to inactive results. The source made the active and inactive calls. The call rests on the fitted dose curve; in most records, active means well fitted curve in the direction sought with a large enough effect; inconclusive means small, poorly fitted or top-dose-only effect, or another doubt; inactive means no such curve, though single readings can be large; an effect the other way counts as inactive or inconclusive.

Experiments:
[1] = Quantitative High-Throughput drug screen in 47 multiple myeloma cell lines against the NCATS MIPE library collection: KMS12PE_JCRB cell viability assay (AID 1918972); further: nearly all actives have a fitted effect of over 30% in size; further: potency means the concentration at half of the fitted maximal effect
Summary of the method: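 Luminescent ATP measurement with CellTiter-Glo gives viability, scaled between DMSO-only wells (100%) and media-only wells (0%). Cells, 500 per well, faced library compounds for 48 hours at 37C.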

[2] = Quantitative High-Throughput drug screen in 47 multiple myeloma cell lines against the NCATS MIPE library collection: KMS26_JCRB cell viability assay (AID 1918975); further: nearly all actives have a fitted effect of over 45% in size; further: potency means the concentration at half of the fitted maximal effect
Summary of the method: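 Relative luminescence from CellTiter-Glo served as the viability signal, referenced to DMSO-treated (100%) and cell-free medium (0%) controls. Treatment lasted 48 hours at 37C with 500 cells per well.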

[3] = Quantitative High-Throughput drug screen in 47 multiple myeloma cell lines against the NCATS MIPE library collection: MMM1_PLB cell viability assay (AID 1918976); further: nearly all actives have a fitted effect of over 35% in size; further: potency means the concentration at half of the fitted maximal effect
Summary of the method: (§1)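 qHTS format: cells plated (500/well), pin-dosed with MIPE 4.0 compounds, kept 48 h at 37 °C. Readout was CellTiter-Glo luminescence, median RLU.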

[4] = Quantitative High-Throughput drug screen in 47 multiple myeloma cell lines against the NCATS MIPE library collection: NCIH929_DSMZ cell viability assay (AID 1918978); further: nearly all actives have a fitted effect of over 35% in size
Summary of the method: as §1

[5] = Quantitative High-Throughput drug screen in 47 multiple myeloma cell lines against the NCATS MIPE library collection: OCIMY1_PLB cell viability assay (AID 1918979); further: nearly all actives have a fitted effect of over 35% in size; further: potency means the concentration at half of the fitted maximal effect
Summary of the method: as §1

[6] = Quantitative High-Throughput drug screen in 47 multiple myeloma cell lines against the NCATS MIPE library collection: MM1S_ATCC cell viability assay (AID 1918980); further: nearly all actives have a fitted effect of over 45% in size; further: potency means the concentration at half of the fitted maximal effect
Summary of the method: as §1

[7] = Quantitative High-Throughput drug screen in 47 multiple myeloma cell lines against the NCATS MIPE library collection: LP1_DSMZ cell viability assay (AID 1918982); further: nearly all actives have a fitted effect of over 35% in size
Summary of the method: as §1

[8] = Quantitative High-Throughput drug screen in 47 multiple myeloma cell lines against the NCATS MIPE library collection: KMS28PE_JCRB cell viability assay (AID 1918983); further: nearly all actives have a fitted effect of over 35% in size; further: potency means the concentration at half of the fitted maximal effect
Summary of the method: as §1

[9] = Quantitative High-Throughput drug screen in 47 multiple myeloma cell lines against the NCATS MIPE library collection: KMS34_JCRB cell viability assay (AID 1918985); further: nearly all actives have a fitted effect of over 40% in size; further: potency means the concentration at half of the fitted maximal effect
Summary of the method: as §1

[10] = Quantitative High-Throughput drug screen in 47 multiple myeloma cell lines against the NCATS MIPE library collection: OCIMY5_PLB cell viability assay (AID 1918988); further: nearly all actives have a fitted effect of over 65% in size; further: potency means the concentration at half of the fitted maximal effect
Summary of the method: as §1

[11] = Quantitative High-Throughput drug screen in 47 multiple myeloma cell lines against the NCATS MIPE library collection: OPM1_PLB cell viability assay (AID 1918989); further: nearly all actives have a fitted effect of over 40% in size; further: potency means the concentration at half of the fitted maximal effect
Summary of the method: as §1

[12] = Quantitative High-Throughput drug screen in 47 multiple myeloma cell lines against the NCATS MIPE library collection: SKMM1_PLB cell viability assay (AID 1919863); settings: SKMM1 myeloma viability, CellTiter-Glo ATP, 48 h; viability: active compounds read low; further: nearly all actives have a fitted effect of over 35% in size
Summary of the method: as §1

[13] = Quantitative High-Throughput drug screen in 47 multiple myeloma cell lines against the NCATS MIPE library collection: U266_ATCC cell viability assay (AID 1919864); further: nearly all actives have a fitted effect of over 35% in size; further: potency means the concentration at half of the fitted maximal effect
Summary of the method: as §1

[14] = Quantitative High-Throughput drug screen in 47 multiple myeloma cell lines against the NCATS MIPE library collection: XG6_PLB cell viability assay (AID 1919865); further: nearly all actives have a fitted effect of over 40% in size; further: potency means the concentration at half of the fitted maximal effect
Summary of the method: as §1

[15] = Quantitative High-Throughput drug screen in 47 multiple myeloma cell lines against the NCATS MIPE library collection: MM1R_ATCC cell viability assay (AID 1918981); further: nearly all actives have a fitted effect of over 35% in size; further: potency means the concentration at half of the fitted maximal effect
Summary of the method: as §1

[16] = Quantitative High-Throughput drug screen in 47 multiple myeloma cell lines against the NCATS MIPE library collection: L363_DSMZ cell viability assay (AID 1918984); settings: L363 myeloma viability, CellTiter-Glo ATP luminescence, 48 h; viability (% of control): at 45.8 µM (top of the series); further: nearly all actives have a fitted effect of over 40% in size; further: potency means the concentration at half of the fitted maximal effect
Summary of the method: as §1

[17] = Quantitative High-Throughput drug screen in 47 multiple myeloma cell lines against the NCATS MIPE library collection: OCIMY7_PLB cell viability assay (AID 1918987); settings: OCI-MY7 myeloma viability, CellTiter-Glo ATP, 48 h; viability (% of DMSO): at 45.8 µM (top of the series); further: nearly all actives have a fitted effect of over 65% in size; further: potency means the concentration at half of the fitted maximal effect
Summary of the method: as §1

[18] = Quantitative High-Throughput drug screen in 47 multiple myeloma cell lines against the NCATS MIPE library collection: KMS21BM_JCRB cell viability assay (AID 1918974); settings: ATP luminescence, 48 h; viability: at 45.8 µM (top of the series); further: potency means the concentration at half of the fitted maximal effect
Summary of the method: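 Approved and investigational drugs from MIPE 4.0 were added by pin tool to 500 cells per well. After 48 hours at 37C, ATP-based CellTiter-Glo luminescence indicated remaining viability.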

With `CN(C)N=Nc1nc[nH]c1C(N)=O` the Potency [1] was 0.166 µM (active), the Potency [2] was 20.9 µM (active) and the Potency [3] was 4.69 µM (active). For the same compound, the Potency [4] was “inactive”, the Potency [5] was “inactive” and the Potency [6] was “inactive”. For the same compound, the Potency [7] was “inactive”, the Potency [8] was “inactive” and the Potency [9] was “inactive”. For the same compound, the Potency [10] was 20.9 µM (active), the Potency [11] was 4.18 µM (active) and the viability [12] was 140%. The Potency [13] was “inactive” and the Potency [14] was 5.26 µM (active).

With `OC[C@H]1O[C@@H](O[C@H]2[C@@H](O)[C@@](O)(CO)O[C@@H]2CO)[C@H](O)[C@@H](O)[C@@H]1O` the Potency [1] was “inactive”, the Potency [2] was “inactive” and the Potency [3] was 3.72 µM (active). The Potency [4] was “inactive”, the Potency [5] was “inactive” and the Potency [6] was “inactive”. For the same compound, the Potency [15] was “inactive”, the Potency [7] was “inactive” and the Potency [8] was “inactive”. The Potency [16] was “inactive”, the Potency [9] was “inactive” and the Potency [17] was “inactive”. The Potency [10] was “inactive”, the Potency [11] was “inactive” and the viability [12] was 96.6%. The Potency [13] was “inactive” and the Potency [14] was “inactive”.

For `COc1ccc2cc1Oc1ccc(cc1)C[C@H]1c3cc(c(OC)cc3CCN1C)Oc1c(OC)c(OC)cc3c1[C@H](C2)N(C)CC3`, the Potency [1] was 4.69 µM (active), the Potency [2] was 14.8 µM (active) and the Potency [3] was 6.62 µM (active). The Potency [5] was 18.7 µM (active), the Potency [6] was 18.7 µM (active) and the Potency [15] was 13.2 µM (active). The Potency [8] was 14.8 µM (active), the Potency [16] was 5.9 µM (active) and the Potency [9] was 14.8 µM (active). For the same compound, the Potency [17] was 16.6 µM (active), the Potency [10] was 16.6 µM (active) and the Potency [11] was 18.7 µM (active). For the same compound, the Potency [13] was 18.7 µM (active) and the Potency [14] was 14.8 µM (active).

In the case of `COc1cc(N2CCN(C)CC2)ccc1Nc1nc(N)c(C(=O)c2c(Cl)cccc2Cl)s1`, the Potency [1] is reported as 23.5 µM (active), the Potency [18] is reported as 10.5 µM (active) and the Potency [3] is reported as 8.33 µM (active). For the same compound, the Potency [6] was 20.9 µM (active), the Potency [8] was 14.8 µM (active) and the Potency [16] was 20.9 µM (active). For the same compound, the Potency [10] was 18.7 µM (active), the Potency [11] was 20.9 µM (active) and the Potency [13] was 18.7 µM (active).

In the case of `CC(C)=CCCC(C)=CCCC(C)=CCCC(C)=CCCC(C)=CCCC(C)=CCCC(C)=CCCC(C)=CCCC(C)=CCO`, the Potency [1] is reported as “inactive”, the Potency [2] is reported as “inactive” and the Potency [3] is reported as “inactive”. For the same compound, the Potency [4] was “inactive”, the Potency [5] was “inactive” and the Potency [6] was “inactive”. For the same compound, the Potency [15] was “inactive”, the Potency [7] was “inactive” and the Potency [8] was “inactive”. The Potency [16] was “inactive”, the Potency [9] was “inactive” and the Potency [17] was “inactive”. The Potency [11] was “inactive” and the Potency [14] was “inactive”.
